{
  "source": "PubChem BioAssay AID623868",
  "about": "(Vanderbilt High Throughput Screening Facility, 2012)",
  "note": "About 760 (36%) of roughly 2,100 compounds were called active. Not all results are given here. Values without a mark were called inactive.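 The calls were made as follows: active = thallium-flux fluorescence traces judged by eye to show enhanced or reduced glutamate response, manual score 1 or -1, so both directions (some results past the limit were not filed as active); inactive = the rest, including fluorescent or raised-baseline compounds.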",
  "data": [
    {"assay": "non-GIRK thallium flux modulation in mGlu8 cells, confirmation, counter-screen for GIRK activator project, cell-based, HEK-293 rmGlu8, no GIRK (AID 623868);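 also: extra codes mark interference with 3 for fluorescent and 4 for baseline rise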", "settings": "thallium flux fluorescence, at 10 µM, actives lie on both sides, codes: 1 enhancer, -1 blocker, 0 none, thallium stimulus containing EC20 glutamate", "values": [
      {"smiles": "COc1c2occc2c(OC)c2c(=O)cc(C(F)(F)F)oc12", "manual score": 0},
      {"smiles": "C=CCn1c(=S)[nH]c2nc3c(cc2c1=O)CCCC3", "manual score": "1 (active)"},
      {"smiles": "O=S(=O)(Nc1ccc(S(=O)(=O)Nc2cccc3ccccc23)cc1)c1ccccc1", "manual score": 0},
      {"smiles": "COc1cccc(OCCc2c(C)n[nH]c2C)c1", "manual score": 0},
      {"smiles": "CNC(=S)N=Nc1c(O)[nH]c2ccc(C(C)C)cc12", "manual score": "1 (active)"},
      {"smiles": "Oc1cccc(NC(=S)Nc2ccc(SC(F)F)cc2)c1", "manual score": 0},
      {"smiles": "O=C1CC(C(F)(F)C(F)(F)C(F)(F)F)=Nc2ccccc2N1", "manual score": 0},
      {"smiles": "C=CCn1c(SCC(=O)Nc2sccc2C(N)=O)nc2ccc(Cl)cc2c1=O", "manual score": "1 (active)"},
      {"smiles": "CCN(CC)CCn1c(NC(=O)c2ccc(Cl)cc2)nc2ccccc21", "manual score": 0},
      {"smiles": "CC(C)(C)OC(=O)COc1cc(O)c2c(=O)cc(-c3ccccc3)oc2c1", "manual score": 0},
      {"smiles": "O=C(O)CN=C(NS(=O)(=O)c1ccccc1)c1ccccc1", "manual score": 0},
      {"smiles": "COC(=O)c1ccc(NS(=O)(=O)c2ccc(SC)cc2)cc1", "manual score": 0},
      {"smiles": "O=C(NC(=S)Nc1ccc2c(c1)OCCO2)c1ccccc1", "manual score": "1 (active)"},
      {"smiles": "O=C(Nc1nnc(-c2ccc(Cl)cc2)o1)C1=COCCO1", "manual score": 0.5},
      {"smiles": "S=C(Nc1cccc(Br)c1)c1ccccc1", "manual score": 0},
      {"smiles": "Cc1ccc(NC(=S)c2nc3ccccc3[nH]2)cc1", "manual score": "1 (active)"},
      {"smiles": "CC(=O)c1sc(NC(=O)c2cc(-c3ccccc3)nn2-c2ccccc2)nc1C", "manual score": 0},
      {"smiles": "CCOC(=O)c1c(C)[nH]c(=S)c(C#N)c1-c1ccc(Cl)cc1", "manual score": 0.5},
      {"smiles": "O=C(Nc1ccc(N2CCCCC2)c(Cl)c1)c1ncn[nH]1", "manual score": 0},
      {"smiles": "OCCCN=c1cc(-c2ccccc2)oc2ccc(Cl)cc12", "manual score": -0.5},
      {"smiles": "CCOC(=O)C(C)Sc1nnc(-c2c[nH]c3ccccc23)n1C", "note": "(stereo unspecified)", "manual score": 0},
      {"smiles": "O=C(CSc1nc(-c2ccc(F)cc2)cs1)N1CCOCC1", "manual score": 0},
      {"smiles": "Cc1ccc2cccc(NC(=S)NC(=O)c3ccn(C)n3)c2n1", "manual score": 0},
      {"smiles": "Cc1nc(/N=C(\\N)NC(=O)c2ccccc2)nc2ccccc12", "manual score": 0},
      {"smiles": "O=C(NNC(=S)Nc1cccc(C(F)(F)F)c1)c1cccc(Cl)c1", "manual score": 0},
      {"smiles": "C=COCCNC(=O)Nc1ccc(Cl)c(Cl)c1", "manual score": 0},
      {"smiles": "CN1CCN(C(=S)NC(=O)/C=C/c2cccc3ccccc23)CC1", "manual score": 0},
      {"smiles": "COc1cc(C)nc(N(Cc2ccccc2)S(=O)(=O)c2ccccc2)n1", "manual score": 0},
      {"smiles": "COc1ccc(-c2nnc(NC(=O)c3ccc(S(=O)(=O)N4COCC4(C)C)cc3)o2)cc1", "manual score": "1 (active)"},
      {"smiles": "COC(=O)c1sccc1NC(=O)CSc1ccccc1NS(=O)(=O)c1ccccc1Cl", "manual score": "1 (active)"},
      {"smiles": "Cc1ccc(N=Nc2ccc(O)c3ncccc23)cc1", "manual score": "1 (active)"},
      {"smiles": "O=C(NC(=S)Nc1ccc(N2CCCCC2)cc1)c1cccs1", "manual score": "1 (active)"},
      {"smiles": "Cc1ccc(-n2nc(-c3cccs3)cc2C(=O)NCC2CCCO2)c(C)c1", "note": "(stereo unspecified)", "manual score": -0.5},
      {"smiles": "Cc1ccc(Nc2cc(C)nn2-c2nc(C)cc(=O)[nH]2)cc1", "manual score": "1 (active)"},
      {"smiles": "CCN1CCN(c2ccc(NC(=O)CCc3c(C)nc4c(-c5ccccc5)c(C)nn4c3C)cc2)CC1", "manual score": 0},
      {"smiles": "O=C(O)CCC(=O)NC1CCCCCCC1", "manual score": 0},
      {"smiles": "COc1ccc(-c2nnc3sc(C4CCCCC4)nn23)cc1OC", "manual score": -0.5},
      {"smiles": "CC(=O)C1=C(C)NC(SCc2ccc(C#N)cc2)=C(C#N)C1c1ccco1", "note": "(stereo unspecified)", "manual score": 0},
      {"smiles": "Fc1ccc(/C=N/NC(=S)Nc2ccc(Cl)cc2)cc1F", "manual score": "1 (active)"},
      {"smiles": "CSc1ccccc1NC(=O)Nc1ccc(Cl)cc1", "manual score": 0},
      {"smiles": "COc1cccc(N(CC(=O)NCc2cccnc2)S(C)(=O)=O)c1", "manual score": 0},
      {"smiles": "O=C(NC(=S)NCc1ccccc1)c1ccccc1F", "manual score": "1 (active)"},
      {"smiles": "COc1ccc2nc(N3C(=O)/C(=C/c4ccccc4)NC3=S)sc2c1", "manual score": "1 (active)"},
      {"smiles": "Cc1cccc(C(=O)NC(=S)Nc2ccccc2C(F)(F)F)c1", "manual score": "1 (active)"},
      {"smiles": "CCCCOC(=O)c1ccc(NC(=S)NC(=O)c2c(Br)c(C)nn2C)cc1", "manual score": "1 (active)"},
      {"smiles": "Cc1cccc(N2C(=O)CS/C2=N\\NC(=O)c2ccc(Cl)cc2)c1C", "manual score": "1 (active)"},
      {"smiles": "Cc1ccc(NC(=O)COc2cccnc2[N+](=O)[O-])cc1S(=O)(=O)N1CCCCC1", "manual score": 0},
      {"smiles": "N#CC(C#N)=C1C=C2C=C(N3CCCCC3)CCC2CC1", "note": "(stereo unspecified)", "manual score": 3},
      {"smiles": "Cn1cccc1-c1nc2ccc(NC(=O)c3cccs3)cc2[nH]1", "manual score": 0},
      {"smiles": "CN(C)Cc1c(O)c(Cl)cc2c3c(c(=O)oc12)CCCC3", "manual score": 0},
      {"smiles": "Cc1cc(CC(C)C)n(-c2nc3ccccc3c(=O)n2OCC(N)=O)n1", "manual score": 0},
      {"smiles": "COc1cc(/C=C2/SC(=S)NC2=O)ccc1OS(=O)(=O)c1ccc(C)cc1", "manual score": "1 (active)"},
      {"smiles": "CC(C)CC(NS(=O)(=O)c1ccc2c(c1)oc(=O)n2C)C(=O)NC1CCCc2ccccc21", "note": "(stereo unspecified)", "manual score": 0},
      {"smiles": "COC(=O)COn1c(SC(C)C)nc2ccccc2c1=O", "manual score": 0},
      {"smiles": "CC1CCN(c2ccc(NC(=S)NC(=O)c3ccco3)cc2)CC1", "manual score": "1 (active)"},
      {"smiles": "COc1ccc(C(=O)NC(=S)NCCO)cc1Br", "manual score": "1 (active)"},
      {"smiles": "CCN1CCN(CCCOc2ccc(-c3ccccc3)cc2)CC1", "manual score": 0},
      {"smiles": "CCc1nc(SCC(=O)N2CC(=O)Nc3ccccc32)c2c(C)c(C)sc2n1", "manual score": "1 (active)"},
      {"smiles": "O=C(NC(=S)Nc1nc2c(ccc3ccccc32)s1)c1cccs1", "manual score": "1 (active)"},
      {"smiles": "CCn1c(NC(=S)Nc2ccccc2)nc2ccccc21", "manual score": "1 (active)"},
      {"smiles": "CC1(C)Cc2ccccc2C(/C(=N\\Nc2cccc(Cl)c2)C(N)=O)=N1", "manual score": 0},
      {"smiles": "CN(C(=S)NC(=O)c1ccccc1Br)C1CCCCC1", "manual score": "1 (active)"},
      {"smiles": "COc1cc(NC(=O)Cc2cccs2)cc(OC)c1", "manual score": 0},
      {"smiles": "C/C(=N\\NC(N)=S)c1ccc(Cl)s1", "manual score": 0.5},
      {"smiles": "O=C(CSc1ccc(-c2ccco2)nn1)c1ccccc1", "manual score": 0},
      {"smiles": "COc1ccc(Nc2nc(C)cc(C)c2C#N)cc1OC", "manual score": 0},
      {"smiles": "COc1ccc2c(c1)C(C)=CC(C)(C)N2C(=O)CNCc1ccc2c(c1)OCO2", "manual score": 0},
      {"smiles": "O=C(Nc1nnc(-c2ccc(Cl)cc2)o1)c1ccc(N2C(=O)CCC2=O)cc1", "manual score": "1 (active)"},
      {"smiles": "C#CCSc1nnc(-c2cccc3ccccc23)o1", "manual score": 0},
      {"smiles": "Cc1c(C(=O)O)sc2nc3n(c(=O)c12)CCC(C)CC3", "note": "(stereo unspecified)", "manual score": 0},
      {"smiles": "CCCC(c1c(C)n(C)n(-c2ccccc2)c1=O)c1c(C)n(C)n(-c2ccccc2)c1=O", "manual score": 0},
      {"smiles": "O=C(NC(=S)NCCc1ccccc1)c1ccccc1", "manual score": "1 (active)"},
      {"smiles": "CCOC(=O)c1ccc(NC(=S)NC2CCCC2)cc1", "manual score": 0},
      {"smiles": "Fc1ccccc1CNC(=S)Nc1ccc(Cl)cc1", "manual score": 0},
      {"smiles": "O=C(O)C1C2C=CC(C2)C1C(=O)NCCc1cccc(Cl)c1", "note": "(stereo unspecified)", "manual score": 0},
      {"smiles": "O=C(c1cnn2c(C(F)(F)F)cc(-c3cccs3)nc12)N1CCN(Cc2ccccc2)CC1", "manual score": 0},
      {"smiles": "O=C(N/N=C1/C(=O)c2cccc3cccc1c23)c1ccc(Cl)cc1", "manual score": "1 (active)"},
      {"smiles": "CCOc1cc(C)nc(N2CCN(C3CCCCC3)CC2)n1", "manual score": 0},
      {"smiles": "O=C(Cn1nc(Cc2ccncc2)c2ccccc2c1=O)N1CCN(C(=O)c2ccco2)CC1", "manual score": 0},
      {"smiles": "CCOC(=O)c1cnc(SCC(=O)Nc2nc(C)c(C)s2)nc1N", "manual score": 0},
      {"smiles": "O=C(Nc1nnc(-c2ccc3c(c2)CCCC3)o1)c1ccccc1", "manual score": "1 (active)"}
    ]}
  ]
}
